Six1-Eya2 inh: Six1/Eya2 interaction inhibition; 0.56% of 360,000 active; Q15475+O00167; activity change, % (concentration not given with the values); AlphaScreen GST-Six1/His-Eya2 binding, biochemical; stronger effect = lower value; in the data active = activity change below about -65%; inconclusive = mostly about -30% to -63%
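Six1/Eya2 binding was read as AlphaScreen signal after compounds were pinned into GST-Six1 plus His-tagged Eya2 (5X stock 250/500 nM) in pH 8.0 Tris/NaCl/TCEP buffer, beads added, then incubated 1 h, 37 C, dark.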
IL1B secr inh: inflammasome signaling inhibition, IL-1 beta readout; THP-1 LPS/ATP IL-1B secretion, AlphaLISA, 16 h; stronger effect = lower value; activity change, % at 57.5 µM; 4.7% of 360,000 active; AID 743279; in the data active = activity change below about -50%; inconclusive = mostly about -30% to -49%
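Secreted IL-1B measured by AlphaLISA bead assay after 16 h compound exposure of THP-1 cells; compounds (final up to 57.5 uM) added 1 h before LPS (250 ng/mL) and ATP (1.25 mM) stimulation; lower signal means less secretion.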
DT40 TDP1 no CPT: qHTS for Inhibitors of human tyrosyl-DNA phosphodiesterase 1 (TDP1): qHTS in cells in absence of CPT; DT40 Tdp1-/- hTDP1 cells, no CPT, ATP luminescence, 48 h; Potency, µM (top dose mostly 46.2 µM), actives largely listed as inhibitors; 15% of 420,000 active; note: nearly all actives have a fitted effect of over 55% in size
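Chicken DT40 Tdp1-/- cells stably complemented with human TDP1 were seeded at 400 cells/well with DMSO in place of 20 nM camptothecin. After compound pinning, cells grew at least 48 hr at 37 °C; viability read by CellTiter-Glo luminescence.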
TDP1 cell CPT: DT40-hTDP1 cell growth loss with CPT. Potency, µM (top dose mostly 46.2 µM), most hits filed as inhibitors. 12% of 420,000 active. chicken DT40 Tdp1-/-;hTDP1 cells + 20 nM CPT, ATP luminescence, 48 h; note: nearly all actives have a fitted effect of over 55% in size
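Cell growth measured by CellTiter-Glo luminescence after a minimum 48 h, 37 C compound exposure with 20 nM CPT in Tdp1-knockout DT40 cells stably expressing hTDP1, seeded 400/well; qHTS titration format.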
TDP1 inh: TDP1 (human) enzyme inhibition. 0.28% of 350,000 active. AID 485290. Q9NUW8. recombinant TDP1, AlphaScreen DNA substrate cleavage. Potency, µM (series often up to 130 µM), usual class: inhibitors; note: nearly all actives have a fitted effect of over 40% in size
Target sequence (Q9NUW8 whole entry, looked up): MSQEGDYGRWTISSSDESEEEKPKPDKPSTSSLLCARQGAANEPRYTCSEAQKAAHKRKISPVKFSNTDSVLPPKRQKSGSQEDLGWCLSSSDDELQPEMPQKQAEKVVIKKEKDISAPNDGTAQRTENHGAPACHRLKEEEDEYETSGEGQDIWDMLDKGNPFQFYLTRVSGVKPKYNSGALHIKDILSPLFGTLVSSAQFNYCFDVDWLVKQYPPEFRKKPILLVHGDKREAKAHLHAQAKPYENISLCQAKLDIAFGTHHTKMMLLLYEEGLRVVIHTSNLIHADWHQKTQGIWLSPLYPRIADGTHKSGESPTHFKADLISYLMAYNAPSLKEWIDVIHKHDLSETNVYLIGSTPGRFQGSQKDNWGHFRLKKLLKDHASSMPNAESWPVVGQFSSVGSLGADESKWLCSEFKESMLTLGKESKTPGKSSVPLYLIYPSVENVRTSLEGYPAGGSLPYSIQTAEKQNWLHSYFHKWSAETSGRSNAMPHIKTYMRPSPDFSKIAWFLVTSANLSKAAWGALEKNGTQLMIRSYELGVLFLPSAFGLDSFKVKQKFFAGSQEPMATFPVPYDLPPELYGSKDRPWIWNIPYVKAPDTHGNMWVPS
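Compounds were preincubated with Tdp1 (1 nM final) for 15 min at room temperature before substrate (15 nM final) started a 5 min reaction; beads (10 ug/ml final) were then added for 10 min before AlphaScreen detection.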
CtBP-E1A blk: inhibitors of CtBP/E1A interaction; 0.49% of 340,000 active; activity change, % (no concentration beside the values); AlphaScreen GST-E1A/His-CtBP binding, 1536-well; stronger effect = lower value; in the data active = activity change below about -65%; inconclusive = mostly about -30% to -63%
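Protein mix (5X: 125 nM each GST-E1A, His-CtBP) was incubated with pinned compound 2 h at 37 deg C in dark, in 50 mM Tris pH 8.0 buffer with 300 mM NaCl. Glutathione donor and nickel acceptor beads followed; AlphaScreen signal read after 1 h.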
Hits are given with their value; i = inactive; ? = inconclusive; nt = no result given; ! = not confirmed by another sample; [ ] = remark or other dose. Rows were chosen to be rich in hits. Some 18% of all compounds tested hit in one or more screens of this group. Unless noted, calls come from the whole dose curve; as a rule, active = well fitted curve in the direction sought with a large enough effect; inconclusive = small, poorly fitted or top-dose-only effect, or another doubt; inactive = no such curve, though single readings can be large; an effect the other way counts as inactive or inconclusive.

SMILES	Six1-Eya2 inh	IL1B secr inh	DT40 TDP1 no CPT	TDP1 cell CPT	TDP1 inh	CtBP-E1A blk
CCCOc1ccc(C(=O)NNC(=S)NC(=O)c2ccco2)cc1	i	i	2.91µM	3.26µM	nt	i
FC(F)(F)c1cccc(NC(=S)NNC(=S)NCc2ccccc2)c1	i	i	26µM	?	i	i
CS(=O)c1ccccc1-c1nc(-c2ccc([N+](=O)[O-])cc2)no1 (stereo not drawn)	i	i	i	i	nt	i
C=Cc1ccc(Cn2c(C(=O)O)c(CNC3CCCCC3)c3ccc(OC)cc32)cc1	nt	nt	21µM	21µM	i	nt
CNc1ccccc1C(C)(C)c1cc(C)[nH]n1	i	i	?	16.4µM	i	nt
O=C1CC(N2CCN(C/C=C/c3ccccc3)CC2)C(=O)N1CCc1ccccc1 (stereo not drawn)	i	i	21µM	18µM	i	i
CN1c2ccccc2C(O)=C(C(=S)Nc2ccc(Cl)cc2)S1(=O)=O	i	i	20.6µM	16.4µM	i	i
O=C(Cc1ccccc1)NCc1cccnc1	i	i	i	i	i	i
CCOC(=O)c1sc(N)c(C(N)=O)c1C	i	i	i	i	i	i
C[C@](N)(Cc1ccc(O)cc1)C(=O)O	nt	nt	i	i	i	nt
Cc1ccc(OCCCCN2CCCC(C)C2)c([N+](=O)[O-])c1 (stereo not drawn)	i	i	23µM	18µM	i	i
Nc1nn2cc(-c3ccccc3)nc2c2ccccc12	i	-100	?	?	i	i
Cc1ccccc1-c1cnc(-c2ccncc2)nc1C1CCCN(Cc2ccccc2O)C1 (stereo not drawn)	nt	nt	?	i[9.04 µM]	nt	nt
CCCS(=O)(=O)N1CCC(C(=O)NCCc2ccc(C)cc2)CC1	i	i	i	i	i	i
Cc1cc(C)cc(OCCN2CCOCC2)c1	i	i	i	i	i	i
NC[C@@H]1O[C@H](c2ccccc2)Cc2c1ccc(O)c2O	nt	nt	9.4µM	6.7µM	i	nt
COCCCNC(=S)Nc1ccccc1C	i	i	i	i	i	i
Cc1ccc(C(=O)NNC(=O)Cn2nnc3ccccc32)cc1	i	i	i	i	i	i
C/C=C/C1=CC(=O)C[C@H](c2ccc(OC)c(OC)c2)C1	i	-97.5	?	?	i	i
O=c1c2ccccc2nc(/C=C/c2ccc(Br)cc2)n1CCCO	i	?	20.6µM	23.1µM	nt	i
Cc1ccc2c(CN3CCN(Cc4ccccc4)CC3)cc(=O)oc2c1C	i	-74	18µM	?	nt	i
Cc1cccn2c(=O)c3cc(C(N)=S)c(=N)n(CCCN4CCOCC4)c3nc12	i	i	?	?	i	i
COc1ccc(CNC(=O)Cc2ccc(NC(=O)N3CCCCc4ccccc43)cc2)cc1	nt	nt	23µM	?	i	nt
CCN(C(=O)c1cc2c(=O)oc3ccc(C)cc3c2s1)c1cc(OC)ccc1OC	nt	nt	?	?	i	nt
CC1SC(c2ccc(F)cc2)N(CCc2ccccc2)C1=O (stereo not drawn)	i	i	23.1µM	i	nt	i
SMILES	Six1-Eya2 inh	IL1B secr inh	DT40 TDP1 no CPT	TDP1 cell CPT	TDP1 inh	CtBP-E1A blk
CCOC(=O)c1c(C)oc2ccc(OCc3cc(C(=O)OC)oc3C)cc12	i	i	13µM	18µM	i	i
CCOC(=O)c1ccc(CNC(=O)CSc2nnnn2-c2ccc(Cl)cc2)o1	i	i	i	i	i	i
C[C@H]1CN=C(Nc2ccccc2)N1CCC1CCCC1	i	i	23µM	?	nt	i
Cc1cc(C(=O)COC(=O)c2cccn2C)c(C)n1Cc1ccco1	?	i	?	i	i	nt
Cn1c(=O)c2c(ncn2CC(=O)N2CCN(c3ccccc3F)CC2)n(C)c1=O	i	i	i	i	i	i
COc1cc(NC(=O)c2c(-c3ccccc3Cl)noc2C)c2ncccc2c1	i	i	16.4µM	16.4µM	nt	i
CCCc1cc(C(=O)Nc2c(C)nn(Cc3ccc(C)cc3)c2C)no1	nt	nt	?	?	i	nt
CCOc1cccc(CC(=O)Nc2ccc3nc(N4CCCCC4)cc(C)c3c2)c1OCC	nt	nt	?	21µM	i	nt
OC(CNC1CCCC1)COc1ccc(Cl)cc1 (stereo not drawn)	i	?	?	?	i	i
Cc1cccc(NC(=O)CSc2nc3ccccc3nc2N2CCCCC2)c1C	nt	nt	11.6µM	23.1µM	i	nt
COc1ccc(N2C(=O)C3C4C=CC(C5CC45)C3C2=O)c([N+](=O)[O-])c1 (stereo not drawn)	i	i	?	i	i	i
O=C(Nc1ccc(N=Nc2ccccc2)cc1)c1ccccc1Cl	i	-67	i	?	i	i
CC(C)Cn1c(N)c(C(=O)CSc2ncccn2)c(=O)n(C)c1=O	i	i	10µM	?	i	i
COCc1cc(=O)[nH]c(/N=C(\N)Nc2ccc(Oc3ccccc3)cc2)n1	i	i	?	i	i	i
COCCN1CCN(c2cc(-c3ccccc3)nc3cc(-c4cccc(F)c4)nn23)CC1	i	-79.4	9.2µM	8.2µM	i	i
Cc1ccc(NC(=S)NCc2ccc3[nH]c4c(c3c2)CCCC4)cc1	i	?	13µM	?	nt	i
O=C(CCC(=O)c1cccs1)OCc1nnc(-c2ccccc2)o1	i	i	i	i	i	i
Cn1nc(CC(=O)Nc2cccnc2N2CCOCC2)c2ccccc2c1=O	nt	nt	nt	nt	i	nt
COc1ccc(NC(=O)c2ccccc2-c2ccc(C(F)(F)F)cc2)cc1S(=O)(=O)N1CCOCC1	i	i	?	i	i	i
O=C(Cn1cc2c(n1)CCCCC2)Nc1c(F)cc(F)cc1Br	i	i	i	i	nt	i
COc1ccc(Cl)cc1CC=NNC(=O)c1ccncc1	i	i	11.6µM	9.2µM	nt	i
COc1ccc(S(=O)(=O)N2CCC(C(=O)NCCC(=O)Nc3cccc(Cl)c3)CC2)cc1	i	?	?	?	i	i
